Growth data for 26 compounds are collected here from PubChem BioAssay (NCI).

SMILES strings stand for the structures. About 83,000 compounds went through this panel and 20% of them were active in at least one assay; those are over-represented in the sample as a whole.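 The test compound was applied at a single concentration to cells in 96-well plates for 48 hours, and percent growth was recorded.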 Unmarked numbers belong to inactive results. The source made the active and inactive calls. Rule for the calls: active = growth percent below 10; inactive = the rest.

Common to all, as to assay: NCI-60 one-dose screen, 48 h (100 = growth as untreated, 0 = no growth, -100 = all killed)
What all share (details): 10 µM unless noted

In assay [1] the test system is SK-MEL-2 melanoma.
Assay [2] relates to EKVX NSCLC.
The test system of assay [3] is SN12C renal.
Assay [4] deals with UO-31 renal.
The subject of assay [5] is TK-10 renal.
Assay [6] relates to ACHN renal.
For assay [7], the system named is CAKI-1 renal.
In assay [8] the test system is A498 renal.
The subject of assay [9] is CCRF-CEM leukemia.
Assay [10] has as its system MOLT-4 leukemia.

On to `CC1(C)CC[C@]2(C(=O)O)CC[C@]3(C)C(=CCC4[C@@]5(C)C[C@@H](O)[C@@H]6OC(c7ccccc7F)OC[C@@]6(C)C5CC[C@]43C)C2C1` (stereo not given in full), for which the growth in assay [1] is -14.8% (active); in [2], 13.8%; in assay [3] it was 3.09% (active); in assay [4], 4% (active); in [5], 7.15% (active); in assay [6], 4.14% (active). Moreover, the growth is 9.12% (active) in [7], 31% in assay [8], 17% in assay [9] and 2.87% (active) in assay [10].
Regarding `O=C(O)c1ccc(-c2ccc(/C=N/NC(=O)c3[nH]c4ccc(Br)cc4c3-c3ccccc3)s2)cc1`, the growth is -43% (active) in assay [1]; 13.3% in [2]; 11.5% in [3]; 24.7% in [4]; 22.8% in assay [5]; 14.2% in [6]. Besides, the growth in assay [7] is 20%; in [8] it was 40%; in [9], 7.68% (active); in assay [10], 10.7%.
For the compound `COc1c(F)ccc(C(=O)Nc2ccc3nc(NC(=O)C4CCCN(S(=O)(=O)c5cccc(Br)c5)C4)sc3c2)c1F` (stereo not given), the growth in [1] is 94.9%; in assay [2], 90.9%; in [3], 88.4%; in [4], 79.3%; in [5] it was 118%; in assay [6], 82.9%. In addition, the growth in assay [7] was 76.4%; in assay [8], 112%; in [9], 89.5%; in [10], 49.3%.
As to `Cn1cc(NC(=O)c2cc(NC(=O)c3ccc(C#Cc4ccccc4)cc3)cn2C)cc1C(=O)NCCCN1CCOCC1`, the growth in [1] is 86.2%; in assay [2], 80.9%; in [3], 40%; in assay [4] it was 67.8%; in [5] it was 126%; in assay [6], 63.8%. The growth in assay [7] is 56.9%; in assay [8], 114%; in [9], 0.88% (active); in [10], -19.3% (active).
`CCOC(=O)c1ccc(Nc2nc(NN)nc(-c3ccc(F)cc3)c2C#N)cc1`: the growth in assay [1] is 115%; in assay [2], 120%; in assay [3] it was 103%; in assay [4], 88.3%; in assay [5], 104%; in assay [6], 103%. The growth is 108% in assay [7], 101% in assay [8], 91.9% in assay [9] and 89.8% in assay [10].
With `C=C1CCC2C3(C)COC(c4cccc(F)c4)OC3CCC2(C)C1C/C=C1/C(=O)OCC1O` (stereo not given), the growth in assay [1] was -50.6% (active); in assay [2], 23.1%; in [3], 4.14% (active); in assay [4], -63.2% (active); in [5] it was -6.05% (active); in [6], -89.6% (active). Further, the growth in assay [7] is 11%; in [8], 118%; in assay [9] it was 16%; in assay [10], 7.01% (active).
For `CN(C)CCCNC(=O)c1cc(NC(=O)c2cc(NC(=O)c3ccc(/C=C/c4ccccc4)cc3)cn2C)cn1C`, the growth is 60.6% in assay [1]; 66.9% in [2]; 49.3% in [3]; 66.6% in assay [4]; 83.7% in assay [5]; 40.3% in [6]. In addition, the growth is 34.7% in assay [7], 103% in assay [8], 22.9% in [9] and -5.97% (active) in assay [10].
As to `CCOC(=O)c1ccc(Nc2nc(NN)nc(-c3ccc(OC)cc3)c2C#N)cc1`, the growth in assay [1] is 114%; in [2], 118%; in assay [3] it was 114%; in assay [4], 93.8%; in [5], 120%; in [6], 113%. Further, the growth was 105% in assay [7], 118% in assay [8], -5.35% (active) in assay [9] and 36.1% in [10].
Consider `Cc1cc2c(cc1Cl)C(=O)/C(=C/c1ccccc1)O2`, for which the growth in assay [1] is 41%; in [2] it was -7.97% (active); in [3], -68.8% (active); in assay [4], -80.4% (active); in assay [5], 56%; in assay [6], -83.1% (active). Besides, the growth in assay [7] was -81.1% (active); in [8] it was 115%; in assay [9], 4.91% (active); in assay [10], 0.549% (active).
As to `C#CCOc1cc(N(CC)CC)ccc1C(C(=O)NC(C)(C)C)N(C(=O)C1CCc2cc(F)ccc2O1)c1ccccc1Br` (stereo not given), the growth in assay [1] was 3.66% (active); in [2] it was 60.4%; in assay [3] it was 56.3%; in assay [4], 43.4%; in [5], 86.3%; in assay [6], 42.1%. Moreover, the growth in assay [7] was 44.7%; in [8], 80.9%; in assay [9] it was 57.5%; in assay [10] it was 14.4%.
Take `CC1=C(C(=O)OC(C)C)C(c2cccc(O)c2)NC(=S)N1` (stereo not given): the growth in assay [1] is 111%; in assay [2] it was 99.6%; in [3], 102%; in assay [4], 92%; in assay [5], 104%; in assay [6] it was 98.1%. Moreover, the growth in assay [7] is 89.9%; in assay [8], 125%; in assay [9] it was 98.6%; in assay [10], 96.1%.
Take `COc1ccc(-c2ccnc(SCc3cc4cc(OC)ccc4[nH]c3=O)n2)cc1`: the growth in [1] was 12.8%; in assay [2], 34%; in assay [3], 14.7%; in [4], 21.1%; in assay [5], 36.8%; in assay [6], 33.6%. In addition, the growth is 38.8% in assay [7], 79.6% in assay [8], 6.65% (active) in assay [9] and 4.45% (active) in assay [10].
Turning to `Cc1ccc([C@H]2C(C(=O)c3ccc(Cl)cc3)C3(N[C@@H]2c2ccccc2)C(=O)Nc2ccccc23)cc1` (stereo not given in full), the growth in assay [1] was 15.6%; in assay [2], 29.6%; in assay [3] it was 4.19% (active); in assay [4] it was 17.7%; in assay [5] it was 40.8%; in assay [6], 22.5%. Also, the growth in [7] was 32%; in assay [8] it was 75.5%; in assay [9] it was 14.7%; in assay [10] it was -26.6% (active).
Turning to `COc1c(F)ccc(C(=O)Nc2ccc3nc(NC(=O)C4CCCN(S(=O)(=O)c5cccc(C(F)(F)F)c5)C4)sc3c2)c1F` (stereo not given), the growth in assay [1] is 83.8%; in assay [2] it was 94.5%; in assay [3], 78.8%; in assay [4] it was 74.8%; in assay [5], 102%; in assay [6], 83.6%. Besides, the growth in assay [7] was 83.1%; in assay [8], 101%; in assay [9], 88.7%; in assay [10], 44.9%.
On to `CCCCNC(=S)Nc1ccc(OCc2nc3ccccc3[nH]2)cc1`, for which the growth in [1] was 69.1%; in assay [2], 62.3%; in assay [3], 64.5%; in [4], 41.1%; in [5], 98.8%; in assay [6], 45.5%. The growth in assay [7] is 40%; in assay [8] it was 96.5%; in assay [9], 34.2%; in assay [10] it was 35.2%.
With `O=C(/C=C/c1ccc(-c2ccccc2)cc1)c1nc2ccccc2n1Cc1ccc(F)cc1`, the growth was 56.6% in assay [1]; 34.4% in assay [2]; 53.9% in assay [3]; 47.6% in assay [4]; 55.8% in assay [5]; 41.3% in assay [6]. The growth in [7] was 49.5%; in assay [8], 110%; in assay [9], 11.9%; in assay [10], -12.8% (active).
Turning to `COc1ccc(-c2nc3cc(C)ccc3n2CC(=O)N=Nc2c(O)[nH]c3ccc(Cl)cc23)cc1`, the growth in assay [1] is 47.9%; in assay [2], -49.5% (active); in assay [3], -62.6% (active); in assay [4], 41.7%; in assay [5], 21.6%; in [6] it was 5.37% (active). Besides, the growth in assay [7] is 33%; in [8] it was 101%; in assay [9], 54.9%; in assay [10] it was 11%.
With `CC1(C)CC[C@]2(C(=O)O)CC[C@]3(C)C(=CCC4[C@@]5(C)C[C@@H](O)[C@@H]6OC(c7cccc(Br)c7)OC[C@@]6(C)C5CC[C@]43C)C2C1` (stereo not given in full), the growth in assay [1] is 65.8%; in [2] it was 27.8%; in assay [3] it was 46.3%; in [4], 30.3%; in assay [5], 35.4%; in assay [6], 19.4%. Besides, the growth in [7] is 39.4%; in assay [8], 69.5%; in [9] it was 27.5%; in [10], 13.2%.
With `CCCCSc1nc(Nc2ccc(S(N)(=O)=O)cc2)c(C#N)c(-c2cc(OC)c(OC)c(OC)c2)n1`, the growth in [1] was 87.7%; in [2], 55.2%; in assay [3], 23.1%; in assay [4], 12.1%; in assay [5], 82.2%; in [6], 12.2%. Further, the growth in [7] was 34.9%; in assay [8], 88.1%; in assay [9], 22.1%; in [10], -29.9% (active).
Consider `CC(=O)Nc1ccc(-n2cnc3cc(-c4ccc(O)cc4)ccc32)cc1C(F)(F)F`, for which the growth in [1] is 17.4%; in assay [2], 27.3%; in [3], 15.6%; in assay [4], 10.3%; in [5] it was 33%; in assay [6], 6.32% (active). Besides, the growth in assay [7] was 28.6%; in [8], 57.1%; in [9], 40.5%; in assay [10], 29.6%.
For `Cc1ccc(C2=NN(c3nc(-c4cc5ccccc5oc4=O)cs3)C(c3ccc(C)cc3)C2)cc1` (stereo not given), the growth in assay [1] was 104%; in [2], 93.6%; in assay [3] it was 104%; in [4], 68%; in assay [5], 163%; in [6], 102%. Further, the growth was 88.2% in assay [7], 127% in assay [8], 101% in assay [9] and 98.5% in assay [10].
Turning to `COCOc1ccc2c(=O)c(C)c(C(=O)N[C@@H](Cc3ccccc3)C(O)C(=O)NCCc3ccc(OC)cc3)oc2c1` (stereo not given in full), the growth in assay [1] was 118%; in assay [2], 111%; in [3] it was 95.2%; in assay [4] it was -20.1% (active); in [5], 116%; in assay [6] it was 114%. For the same compound, the growth in assay [7] is 101%; in assay [8] it was 136%; in [9], 105%; in [10], 94.8%.
For `COc1cc(C2CC(c3cc(OC)c(OC)c(OC)c3)=NN2C(C)=O)ccc1OCc1ccc(F)cc1` (stereo not given), the growth in [1] was 69.5%; in assay [2], 59.4%; in assay [3], 53.9%; in assay [4] it was 29.7%; in assay [5], 50.5%; in [6] it was 59.2%. The growth in [7] is 53.2%; in [8], 59.4%; in [9] it was 59.9%; in [10], 30.6%.
In the case of `CCN(CC)c1ccc(/C=N/Nc2nc(-c3ccc(C)cc3)cs2)c(O)c1`, the growth in assay [1] is 79.7%; in [2], 79.2%; in [3] it was 99.7%; in [4], 83.2%; in assay [5] it was 86.9%; in assay [6], 96.3%. In addition, the growth is 78% in assay [7], 105% in [8], 88.2% in assay [9] and 80% in assay [10].
For the compound `O=C(c1ccccc1)c1ccc2nc(-c3ccc(F)cc3)[nH]c2c1`, the growth in assay [1] is 62.4%; in [2], 80.9%; in assay [3] it was 30.5%; in assay [4], 91.1%; in [5] it was 104%; in assay [6] it was 57.1%. Further, the growth was 40.9% in [7], 90.7% in assay [8], 15.7% in assay [9] and 27.6% in assay [10].
In the case of `Cc1ccc2c(N)c(C(=O)Nc3ccc(OC(F)(F)F)cc3)sc2n1`, the growth in assay [1] was 67.4%; in [2], 26.9%; in [3], 70.2%; in assay [4] it was 56.2%; in [5], 95.4%; in assay [6], 61.2%. Further, the growth in [7] is 55.8%; in assay [8], 119%; in assay [9] it was 64.8%; in [10], 63.1%.
